Outcome and Potency data for 18 molecules are collected here from PubChem BioAssay (Tox21).

A short description of assay [1]: qHTS assay to test for compound auto fluorescence at 535 nm (green) in HEK293 cells (AID 720680).
Assay [2] in a line: qHTS assay to test for compound auto fluorescence at 460 nm (blue) in HEK293 cell free culture (AID 720681). The method in brief: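 Compounds were added to cell-free DMEM with 10% FBS and fluorescence read directly. The blue channel used 405 nm excitation and 460 nm emission, with triamterene as the reference fluorophore.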
Assay [3] is described as follows: qHTS assay to test for compound auto fluorescence at 535 nm (green) in HEK293 cell free culture (AID 720682). A digest of the protocol: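 No cells present: wells hold DMEM supplemented with 10% FBS, into which compound or vehicle is pinned. Green emission is then recorded (485 nm excitation, 535 nm emission) and scaled to fluorescein.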
On the technique in general: qHTS replaces the single test concentration by a dilution series.

Assay [4] can be described thus: qHTS assay to test for compound auto fluorescence at 590 nm (red) in HEK293 cell free culture (AID 720683). A digest of the protocol: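 Cell-free wells of DMEM with 10% FBS received compound, and intrinsic fluorescence was read at excitation/emission 540/590 nm. Values expressed as equivalence to Rose Bengal sodium.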
Assay [5] is described as follows: qHTS assay to test for compound auto fluorescence at 590 nm (red) in HepG2 cell free culture (AID 720684). The method in brief: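 Auto fluorescence equivalency versus Rose Bengal sodium, red channel Ex/Em 540/590 nm; compounds in cell-free MEM/10% FBS; DMSO vehicle control.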
Assay [6] can be described thus: qHTS assay to test for compound auto fluorescence at 460 nm (blue) in HepG2 cell free culture (AID 720685). A digest of the protocol: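 Cell-free plates of MEM plus 10% FBS received 23 nL compound or DMSO vehicle; blue-channel (405/460 nm) intensity scored against triamterene as reference fluorophore.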
The nature of assay [7]: qHTS assay to test for compound auto fluorescence at 535 nm (green) in HepG2 cell free culture (AID 720686).
Assay [8] can be described thus: qHTS assay to test for compound auto fluorescence at 460 nm (blue) in HepG2 cells (AID 720687). A digest of the protocol: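 HepG2 cells in MEM with 10% FBS, attached overnight at 37 C, were exposed to compound or DMSO for 1 hr at 37 C, 5% CO2. Blue fluorescence was read at 405/460 nm, with triamterene as reference fluorophore.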
Assay [9] in a line: qHTS assay to identify small molecule antagonists of the glucocorticoid receptor (GR) signaling pathway - cell viability counter screen (AID 720693). Note: nearly all actives have a fitted effect of over 55% in size. Note: potency is the fitted concentration of half-maximal effect.
Assay [10] in a line: qHTS assay for identifying genotoxic compounds that show differential cytotoxicity against isogenic chicken DT40 cell lines with known DNA damage response pathways - Rev3 mutant cell line (AID 743014). Note: nearly all actives have a fitted effect of over 55% in size. Note: potency is the fitted concentration of half-maximal effect.
The nature of assay [11]: qHTS assay for identifying genotoxic compounds that show differential cytotoxicity against isogenic chicken DT40 cell lines with known DNA damage response pathways - Rad54/Ku70 mutant cell line (AID 743015). Note: nearly all actives have a fitted effect of over 60% in size. Note: potency is the fitted concentration of half-maximal effect.
Assay [12] is described as follows: qHTS assay to identify small molecule antagonists of the androgen receptor (AR) signaling pathway - cell viability counter screen (AID 743033; note: nearly all actives have a fitted effect of over 45% in size; note: potency is the fitted concentration of half-maximal effect).
Assay [13] can be described thus: qHTS assay to identify small molecule antagonists of the androgen receptor (AR) signaling pathway using the MDA cell line - cell viability counter screen (AID 743041; note: nearly all actives have a fitted effect of over 45% in size; note: potency is the fitted concentration of half-maximal effect). A digest of the protocol:
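Compound exposure lasted 16 h at 37C in MDA-kb2 AR-luc cells stimulated with R1881. Protease-based CellTiter-Fluor reagent was applied for the final 30 min and fluorescence measured.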

The target in assay [14] is Glucocorticoid receptor (Homo sapiens) (UniProt P04150). Put plainly: qHTS assay to identify small molecule agonists of the glucocorticoid receptor (GR) signaling pathway (AID 720691; active = well fitted activation curve with a large enough effect in the signal ratio in the repeat runs, not every such curve was filed as active; the % refers to the signal ratio). The method in brief:
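Compounds in DMSO, alongside positive controls, were added to GR-bla HeLa reporter cells and incubated 18 h at 37 C; GRE-driven beta-lactamase was detected by fluorescence after 2 h with FRET substrate at room temperature.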

For assay [15] the target is unchanged. The assay can be described thus: qHTS assay to identify small molecule antagonists of the glucocorticoid receptor (GR) signaling pathway (AID 720692; active = well fitted inhibition curve with a large enough effect in the signal ratio in the repeat runs, not every such curve was filed as active; the % refers to the signal ratio; note: potency is the fitted concentration of half-maximal effect). A digest of the protocol: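 In a 1536-well cell format, compounds were added 4 h after seeding GR-bla HeLa cells, together with dexamethasone at 5 nM final; reporter activity was measured by FRET-substrate fluorescence following 18 h at 37 C.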

Assay [16] can be described thus: qHTS assay for identifying genotoxic compounds that show differential cytotoxicity against isogenic chicken DT40 cell lines with known DNA damage response pathways - wild type cell line (AID 743012). Note: nearly all actives have a fitted effect of over 60% in size. Note: potency is the fitted concentration of half-maximal effect. The method in brief: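 Viability of DNA repair-proficient chicken DT40 cells was assessed by CellTiter-Glo luminescence following 40 h compound exposure at 37 C/5% CO2.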

Values joined by “and” are separate entries in the source; they are usually repeats but may differ in a detail not shown here. Equal entries are not always repeated. Results filed as inconclusive are left out. More than one record can exist for a structure, and the calls need not agree. Active and inactive are the calls of the source. Unless noted, calls come from the whole dose curve; as a rule, active = well fitted curve in the direction sought with a large enough effect in the repeat runs; inconclusive = weak or mixed curves; inactive = no such curve, though single readings can be large; an effect the other way counts as inactive or inconclusive.
% is set by controls: 0 for no effect and ±100 for the full control effect.

Sequence of Glucocorticoid receptor (Homo sapiens) (P04150 whole entry, looked up): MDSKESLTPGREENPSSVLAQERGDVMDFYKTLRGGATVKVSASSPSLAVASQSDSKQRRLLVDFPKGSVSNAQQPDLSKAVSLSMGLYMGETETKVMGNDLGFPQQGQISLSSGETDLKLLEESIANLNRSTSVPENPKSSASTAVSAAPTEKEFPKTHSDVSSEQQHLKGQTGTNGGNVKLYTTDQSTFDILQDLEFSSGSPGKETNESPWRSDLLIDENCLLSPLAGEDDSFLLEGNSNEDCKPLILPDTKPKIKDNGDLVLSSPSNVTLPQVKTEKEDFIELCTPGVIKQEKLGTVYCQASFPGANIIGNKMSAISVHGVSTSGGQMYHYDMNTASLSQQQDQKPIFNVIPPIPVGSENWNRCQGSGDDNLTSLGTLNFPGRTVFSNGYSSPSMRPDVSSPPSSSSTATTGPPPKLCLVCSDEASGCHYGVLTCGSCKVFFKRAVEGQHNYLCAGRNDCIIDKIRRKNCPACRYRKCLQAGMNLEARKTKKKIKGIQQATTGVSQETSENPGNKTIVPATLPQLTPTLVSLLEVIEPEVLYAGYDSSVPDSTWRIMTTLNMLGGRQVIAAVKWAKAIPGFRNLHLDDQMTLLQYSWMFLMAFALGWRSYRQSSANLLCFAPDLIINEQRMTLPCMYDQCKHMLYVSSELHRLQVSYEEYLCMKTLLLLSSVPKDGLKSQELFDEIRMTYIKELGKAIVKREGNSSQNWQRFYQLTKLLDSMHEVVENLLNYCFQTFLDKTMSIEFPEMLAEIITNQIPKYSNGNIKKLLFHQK

For the molecule `CCCC[n+]1ccc(C)cc1`, the molecule was classed as inactive in assay [1], in assay [2], in assay [3], in [4], in assay [5] and in assay [6]. The outcome in assay [7] and in assay [8] was inactive. The Potency result in assay [9], in [12] and in assay [13] was “inactive” in each case. The Potency result was “inactive and 60.8 µM (active)” in [10]; “inactive and 48.3 µM (active) and 60.8 µM (active)” in assay [11].
Turning to `CNC`, the call in assay [1], in assay [2], in [3], in [4], in assay [5] and in assay [6] was inactive. The outcome in assay [7], in assay [8] and in assay [14] was inactive. The Potency result in [15], in assay [9], in assay [12] and in assay [13] was “inactive” each time.
With `CCn1cc[n+](C)c1C`, the molecule was called inactive in assay [1], in assay [2], in [3], in [4], in assay [5] and in [6]. The call in assay [7] and in assay [8] was inactive. Also, the Potency result in [9], in assay [16], in assay [10], in assay [11], in assay [12] and in assay [13] was “inactive” in each case.
As to `Cc1cc(-c2ccc(N)c(C)c2)ccc1N`, the call in assay [1], in assay [2], in assay [3], in assay [4], in assay [5] and in assay [6] was inactive. Besides, the molecule was called inactive in assay [7] and in [8]. For the same molecule, the Potency result in [9], in assay [16], in [12] and in assay [13] was “inactive” in each case. In addition, the Potency entry in [10] was “inactive and 34.3 µM (active)”; in assay [11], “inactive and 60.9 µM (active)”.
Take `CCCCn1cc[n+](C)c1`: the outcome in assay [1], in [2], in assay [3], in assay [4], in assay [5] and in assay [6] was inactive. Besides, the molecule was called inactive in assay [7] and in assay [8]. Also, the Potency entry in assay [9], in [10], in assay [11], in assay [12] and in [13] was “inactive” throughout.
`O=C(O)CC(O)(CC(=O)O)C(=O)O`: the call in [1], in assay [2], in assay [3], in assay [4], in [5] and in [6] was inactive. Besides, the molecule was classed as inactive in [7] and in assay [8]. For the same molecule, the Potency result in assay [9], in assay [10], in [11], in [12] and in assay [13] was “inactive” throughout.
In the case of `CCCCCCCCCCCC(=O)O`, the result in assay [1], in [2], in [3], in assay [4], in assay [5] and in [6] was inactive. In addition, the molecule was classed as inactive in assay [7] and in assay [8]. Moreover, the Potency entry in [9], in [10], in assay [12] and in assay [13] was “inactive” each time. Further, the Potency in assay [11] is 27.4 µM (active).
Regarding `COP(=O)(OC)OC=C(Cl)Cl`, the call in assay [1], in assay [2], in assay [3], in assay [4], in assay [5] and in assay [6] was inactive. Also, the outcome in [7] and in [8] was inactive. The Potency entry in [9], in assay [12] and in assay [13] was “inactive” in each case. In addition, the Potency in assay [10] is 11.9 µM (active) and inactive; in [11], 13.3 µM (active) and inactive.
Take `COCC(=O)N(c1c(C)cccc1C)C(C)C(=O)OC` (configuration not stated): the call in [1], in [2], in assay [3], in [4], in assay [5] and in [6] was inactive. Moreover, the result in [7] and in [8] was inactive. Moreover, the Potency entry in assay [9], in [11], in [12] and in assay [13] was “inactive” in each case. For the same molecule, the Potency result was “inactive and 61 µM (active)” in assay [16]; “inactive and 61 µM (active)” in assay [10].
Turning to `CCCCCCCCCCCCCC[P+](CCCCCC)(CCCCCC)CCCCCC`, the molecule was classed as inactive in [1], in assay [2], in assay [3], in [4], in assay [5] and in assay [6]. Also, the molecule was classed as inactive in assay [7], in assay [8] and in assay [14]. Also, the Potency in [9] is 12.4 µM (active) and 11.1 µM (active); in assay [16], 13.7 µM (active) and 6.91 µM (active); in assay [10], 7.73 µM (active) and 6.16 µM (active) and inactive; in assay [11], 6.14 µM (active) and 6.16 µM (active) and inactive; in assay [12] it was 982 nM (active) and 3.92 µM (active) and 346 nM (active).
As for `CN(C)[C@@H]1C(=O)C(C(N)=O)=C(O)[C@@]2(O)C(=O)C3=C(O)c4c(O)cccc4[C@@](C)(O)[C@H]3[C@H](O)[C@@H]12`, the result in assay [1], in [2], in assay [3], in assay [4], in [5] and in assay [6] was inactive. For the same molecule, the call in assay [7] and in assay [8] was inactive. Besides, the Potency result in assay [9], in assay [12] and in assay [13] was “inactive” in each case. Further, the Potency entry is “inactive and 43.3 µM (active)” in assay [10]; “inactive and 48.6 µM (active)” in assay [11].
With `CCCCCCn1cc[n+](C)c1`, the molecule was classed as inactive in assay [1], in assay [2], in assay [3], in assay [4], in assay [5] and in assay [6]. Also, the molecule was classed as inactive in assay [7] and in assay [8]. Also, the Potency entry in assay [9] was “inactive”. Moreover, the Potency in [13] is 31.9 µM (active) [middle of 5 runs].
Take `CCCCCC[n+]1ccccc1`: the call in [1], in assay [2], in [3], in assay [4], in assay [5] and in assay [6] was inactive. Besides, the call in [7] and in assay [8] was inactive. The Potency entry in [9] is “inactive”. For the same molecule, the Potency in [12] is 55.5 µM (active) and 55.3 µM (active) and inactive.
On to `O=C(O)C(Cl)(Cl)Cl`, for which the molecule was classed as inactive in assay [1], in [2], in [3], in [4], in assay [5] and in assay [6]. In addition, the call in assay [7] and in [8] was inactive. Further, the Potency entry in [9], in [10], in [11], in assay [12] and in assay [13] was “inactive” in each case.
As to `CCCC[N+]1(C)CCCCC1`, the molecule was called inactive in [1], in [2], in assay [3], in [4], in assay [5] and in assay [6]. In addition, the molecule was classed as inactive in [7] and in assay [8]. Moreover, the Potency result in [9], in [10], in [11], in assay [12] and in assay [13] was “inactive” in each case.
As to `CC(=O)O`, the molecule was classed as inactive in assay [1], in assay [2], in assay [3], in [4], in assay [5] and in assay [6]. For the same molecule, the molecule was called inactive in assay [7] and in assay [8]. The Potency entry in assay [9], in assay [10], in assay [11], in assay [12] and in assay [13] was “inactive” throughout.
With `Nc1ccc(-c2ccc(N)c(Cl)c2)cc1Cl`, the molecule was classed as inactive in assay [1], in assay [2], in assay [3], in assay [4], in [5] and in assay [6]. The result in assay [7] and in assay [8] was inactive. The Potency was 19.6 µM (active) and 11.5 µM (active) and 19.5 µM (active) in assay [15]; 48.8 µM (active) and 28.6 µM (active) and 54.5 µM (active) in assay [10]; 61.4 µM (active) and 50.8 µM (active) and 54.5 µM (active) in assay [11]. In addition, the Potency entry in assay [9], in assay [12] and in assay [13] was “inactive” in each case.
In the case of `CCCCCCCCn1cc[n+](C)c1`, the call in assay [1], in [2], in [3], in assay [4], in assay [5] and in assay [6] was inactive. In addition, the result in assay [7] and in assay [8] was inactive. In [9], the Potency result is “inactive”. Besides, the Potency is 607 nM (active) [middle of 4 runs] in [11]; 15.4 µM (active) and 11.1 µM (active) in assay [12]; 2.71 µM (active) and 1.53 µM (active) and 1.55 µM (active) in assay [13].
